The source of these data is PubChem BioAssay AID1030 (National Center for Advancing Translational Sciences (NCATS), 2008).

Several values for one entry are separate records, joined by “and”; a condition that tells them apart may be missing. Equal values may be shown once. The whole screen tested about 220,000 compounds, of which about 16,000 (7.3%) were called active. A call without a number means that no potency is given here. Not shown: some 25% with an inconclusive outcome. Calls follow the shape of the dose curve; as a rule, active = well fitted inhibition curve with a large enough effect (not every such curve was filed as active); inconclusive = small, poorly fitted or top-dose-only effect, or another doubt; inactive = no such curve, though single readings can be large or run the other way. This excerpt belongs to a sample that is enriched for actives.
Potency is read from the fitted curve at half-maximal effect.

Chain of Aldehyde dehydrogenase 1A1 (Homo sapiens) (P00352 whole entry, looked up): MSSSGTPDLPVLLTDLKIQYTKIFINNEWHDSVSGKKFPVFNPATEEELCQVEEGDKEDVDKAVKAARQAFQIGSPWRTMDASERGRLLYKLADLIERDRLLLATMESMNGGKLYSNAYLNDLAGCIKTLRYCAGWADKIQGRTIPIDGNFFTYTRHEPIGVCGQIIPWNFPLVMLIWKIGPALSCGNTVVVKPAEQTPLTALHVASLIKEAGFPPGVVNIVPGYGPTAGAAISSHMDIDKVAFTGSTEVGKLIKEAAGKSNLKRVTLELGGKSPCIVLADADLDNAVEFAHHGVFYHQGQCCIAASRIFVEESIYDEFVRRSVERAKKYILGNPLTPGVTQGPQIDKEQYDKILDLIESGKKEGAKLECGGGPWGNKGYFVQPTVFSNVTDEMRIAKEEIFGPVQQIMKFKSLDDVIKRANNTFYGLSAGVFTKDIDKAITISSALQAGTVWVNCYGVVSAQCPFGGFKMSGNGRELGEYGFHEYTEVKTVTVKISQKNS

The experiment concerns the target Aldehyde dehydrogenase 1A1 (Homo sapiens) (UniProt P00352). As to the kind of experiment: qHTS Assay for Inhibitors of Aldehyde Dehydrogenase 1 (ALDH1A1). The conditions noted are these: Purified ALDH1A1, NADH fluorescence, propionaldehyde substrate; series mostly up to 75.3 µM.
For the compound `O=S(=O)(NCCNS(=O)(=O)c1ccccc1)c1ccccc1`, the Potency result was “inactive”.

With `CCOC(=O)C1C(=O)NCC1c1ccccc1` (stereo unspecified), the Potency result is “inactive”.

For `CC1CC(NC(=O)/C(C#N)=C/c2ccc[nH]2)CC(C)(C)C1` (stereo unspecified), the Potency result was “inactive”.

On to `CN(Cc1cc2cc(F)ccc2[nH]1)Cc1nc(-c2cnccn2)no1`, for which the Potency result is “inactive”.

As for `Cc1cccc(C(=O)N2CCc3c([nH]c4ccccc34)C2CC(C)C)n1` (stereo unspecified), the Potency entry was “inactive”.

With `CCn1c(SCC(=O)Nc2nccs2)nnc1-c1ccco1`, the Potency entry was “inactive”.

On to `Cc1nc(S(=O)(=O)c2ccc(Br)cc2)nc2c1CCC2`, for which the Potency entry is “inactive”.

With `Cc1ccccc1CN1C[C@@H]2C[C@@H](c3cn(C)nc3-c3ccccc3)N3CCC[C@@]23C1=O`, the Potency was 1.58 µM (active).

Consider `COc1ccc(NC(=S)Nc2ccc(S(N)(=O)=O)cc2)c(C)c1`, for which the Potency entry is “inactive”.

As to `CCC(=O)/C(=C(/O)c1ccccc1)c1nc2ccccc2[nH]1`, the Potency result is “inactive”.

For the compound `CCOc1ccc(-c2n[nH]c(C)c2-c2ccccn2)c(O)c1`, the Potency result is “inactive”.

`O=C(CCN1C(=O)c2ccccc2C1=O)Nc1cccc(F)c1`: the Potency result was “inactive”.

As to `CCn1c(CNC(=O)c2ccco2)nnc1SCC(=O)Nc1cccc(F)c1`, the Potency result is “inactive”.

In the case of `Cc1cc(C)cc(NC(=O)COC(=O)c2cc(C)oc2C)c1`, the Potency entry is “inactive”.

On to `Clc1ccc(-c2cc(-c3ccccn3)on2)c(Cl)c1`, for which the Potency entry was “inactive”.

Consider `CC(C)OC(=O)CN1CCN(c2ccc(Cl)cc2)CC1`, for which the Potency entry was “inactive”.

As to `COc1ccc(CC(=O)NCc2nnc(SCC(=O)Nc3nccs3)n2C)cc1`, the Potency result was “inactive”.

Consider `O=C1C[C@@H](O)[C@@H](O)[C@H]2[C@@H]3C(=O)N(Cc4ccc5c(c4)OCO5)C(=O)[C@@H]3CC[C@H]12`, for which the activity, negative = inhibition is -12% [at 13.5 µM] (inactive) and -15.2% [at 13.5 µM] (inactive).

For the compound `O=c1c(O)c(Br)ccc2c(Br)c(O)c(O)c(O)c12`, the Potency is 8.91 µM (active).

On to `CC(Nc1oc(-c2ccccc2)nc1-c1ccccc1)c1ccccc1` (stereo unspecified), for which the Potency result was “inactive”.

Turning to `CC(C)Oc1ccc(CC(=O)NNC(=S)Nc2ccc(Br)cc2)cc1`, the Potency is 10 µM (active).

Regarding `Cn1c(=O)c2c(nc(N3CCCCCC3)n2CC(=O)c2ccc(Br)cc2)n(C)c1=O`, the Potency entry was “inactive”.

Regarding `c1cncc(-c2nc(N3CCNCC3)c3ccccc3n2)c1`, the Potency result is “inactive”.

As for `O=C1OCC2=C1C(c1ccccc1)CC(=O)N2c1cccc(F)c1` (stereo unspecified), the Potency result was “inactive”.

In the case of `COc1ccc2[nH]cc(CCNc3ncnc4ccc(-c5ccc(C(=O)N(C)C)cc5)cc34)c2c1`, the Potency was 25.1 µM (active).

As to `CCCCC/C=C\C[C@H](O)/C=C/C=C/C=C/[C@@H](O)CCCC(=O)O`, the Potency result was “inactive”.
